Whole data set: some 33,000 sequences, median “E-score (-0.5 to 0.5)” near -0.016, cut for the highest 2% near 0.3. This is one part of a sample in which the highest values are shown more often than they occur.
Each sequence was assayed against T1, Yer184c (UniProt P39961) (assay: PBM E-score (8-mer binding enrichment) (E-score (-0.5 to 0.5)); higher = stronger / more preferred TF binding). Details: protein concentration: 100 nM; construct: GST-full length.
T1 sequence: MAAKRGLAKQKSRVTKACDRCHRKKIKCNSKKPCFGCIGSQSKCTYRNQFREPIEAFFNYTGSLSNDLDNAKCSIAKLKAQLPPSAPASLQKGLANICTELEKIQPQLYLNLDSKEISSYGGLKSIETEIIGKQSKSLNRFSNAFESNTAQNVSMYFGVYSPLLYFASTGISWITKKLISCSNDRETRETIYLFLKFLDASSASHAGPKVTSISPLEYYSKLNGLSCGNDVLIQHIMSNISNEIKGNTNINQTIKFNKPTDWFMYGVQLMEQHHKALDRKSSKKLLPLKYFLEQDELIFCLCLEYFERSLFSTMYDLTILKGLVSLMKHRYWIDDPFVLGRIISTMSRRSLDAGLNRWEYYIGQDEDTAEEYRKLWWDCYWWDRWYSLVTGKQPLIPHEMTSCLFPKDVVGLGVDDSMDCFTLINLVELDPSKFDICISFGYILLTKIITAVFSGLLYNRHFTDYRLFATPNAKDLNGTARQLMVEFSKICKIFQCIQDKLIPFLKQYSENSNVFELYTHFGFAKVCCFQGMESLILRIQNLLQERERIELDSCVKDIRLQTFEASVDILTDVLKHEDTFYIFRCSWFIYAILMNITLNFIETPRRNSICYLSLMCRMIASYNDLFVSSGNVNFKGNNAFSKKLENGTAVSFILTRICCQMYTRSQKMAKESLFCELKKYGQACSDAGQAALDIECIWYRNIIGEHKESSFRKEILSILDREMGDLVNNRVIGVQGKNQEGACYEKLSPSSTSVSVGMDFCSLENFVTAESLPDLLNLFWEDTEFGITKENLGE
Protocol: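 Universal 'all 10-mer' protein binding microarrays (Agilent AMADID 015681) probed with GST-tagged S. cerevisiae TFs (full-length or DBD) made by in vitro transcription/translation (PURExpress), about 100-200 nM. Bound TF was detected with fluorescent anti-GST. Each ungapped 8-mer (which stands for itself and its reverse complement) is scored by the PBM enrichment score (E-score), a modified Wilcoxon-Mann-Whitney statistic from -0.5 to +0.5, computed with the Universal PBM Analysis Suite. Scale: above 0.35 generally sequence-specific binding.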

Row | Sequence | PBM E-score
1 | AGGTGAAC | -0.112
2 | AACAACGA | 0.112
3 | CGGCGCAA | 0.178
4 | CCTCGGCG | 0.355
5 | CCCCCTTA | -0.348
6 | CTGGAACA | 0.122
7 | CGGAATTA | 0.352
8 | AGCCCGTA | -0.276
9 | ACGGTAGA | -0.0773
10 | GCCGGCCA | 0.348
11 | CCAGTCGG | -0.0574
12 | ACAGCCGA | 0.0776
13 | AGCGGAAC | 0.194
14 | ACGAATCC | 0.115
15 | AGGCCTTC | -0.0978
16 | AACGATAA | 0.0408
17 | CTGCCGAC | 0.0291
18 | CATGGCGC | -0.0606
19 | GCAACGGA | 0.294
20 | AAGAATTA | 0.134
21 | CCGCCGTC | -0.00239
22 | AACATGGC | -0.317
23 | AGCCGGTA | 0.306
24 | CTATCCGA | 0.119
25 | AACGCCGC | 0.116

Row | Sequence | PBM E-score
26 | ATTAAAAG | 0.172
27 | CGCGCCGA | 0.256
28 | AGGCTAAA | -0.0661
29 | GCCGTTAA | 0.169
30 | CGAGGATC | 0.0927
31 | ACCTCTAA | 0.0296
32 | ACCGAAAT | 0.218
33 | GAGTGCAC | -0.0537
34 | ATCGGACA | 0.303
35 | AAACGGAG | 0.152
36 | GATCGGAC | 0.322
37 | AATGAGAT | 0.127
38 | GCTTCCGA | 0.306
39 | CATTCCGA | 0.278
40 | AACGGATG | 0.197
41 | AACCCGAA | 0.14
42 | CGATACCG | -0.0503
43 | CGGTGGTC | -0.0197
44 | CCGTCTCG | 0.159
45 | GCGGCACC | 0.23
46 | AAATTATA | 0.205
47 | CCGAACCA | 0.154
48 | ACTTGCCA | -0.078
49 | TACGCCGA | 0.237
50 | CCGGAGTC | 0.235

Row | Sequence | PBM E-score
51 | GTCTGGCA | -0.16
52 | AGTCCCCC | -0.483
53 | AATCTAAT | 0.0331
54 | CCGGGATC | 0.339
55 | ACACTGGA | 0.0234
56 | CTCCGGAA | 0.402
57 | GATATACA | 0.128
58 | AGCCGGTC | 0.144
59 | TACGGAAA | 0.362
60 | ACGCTAAA | 0.0442
61 | TAAATCCA | 0.00272
62 | ATAAAAAA | 0.289
63 | AATCCGTA | 0.0372
64 | TCTGCGAA | -0.186
65 | ATTCCCGA | 0.162
66 | AAGGCCGA | 0.338
67 | GTAACGGA | 0.304
68 | CCGAACAA | 0.322
69 | CGGAATGC | 0.249
70 | CGGATCCA | 0.263
71 | AGTATATC | 0.155
72 | GTTGGACA | -0.0236
73 | GACCGAAC | 0.33
74 | GCAGTACA | -0.0532
75 | ACGGACGA | 0.237

Row | Sequence | PBM E-score
76 | CTTTCGGA | 0.286
77 | GTTTCAGA | 0.0364
78 | CGTCCCCA | -0.276
79 | CTCGCTTC | -0.0232
80 | AGATTCAC | -0.157
81 | GACCGAAA | 0.265
82 | ATCGCCGC | 0.206
83 | GCTCGGTA | 0.129
84 | CGTGCTGC | -0.0543
85 | CCTCGAGG | -0.112
86 | GTCATTCA | 0.0449
87 | ATTCCTGG | -0.138
88 | CTTGACAA | 0.152
89 | AGGCCGGA | 0.247
90 | TATCTAAA | 0.0877
91 | ATTCGGTA | 0.329
92 | ATTCGGTC | 0.244
93 | TCGGAACA | 0.408
94 | CAGGATGC | -0.0823
95 | ACCGCGGG | 0.291
96 | CCTTCCGA | 0.227
97 | CACCGGCG | 0.238
98 | CGGAACCC | 0.279
99 | GATCCGCA | 0.0531
100 | ACAATTGT | 0.097

Row | Sequence | PBM E-score
101 | AACAATAA | 0.255
102 | CCGCGGGC | 0.25
103 | CACCGGAG | 0.173
104 | GCAGGAAC | -0.0354
105 | ACGCCGGC | 0.423
106 | AAATTCCC | -0.0964
107 | AGCACCAT | -0.291
108 | CCGGTAGA | 0.264
109 | CTTCGGAA | 0.394
110 | GGGAGTAA | 0.109
111 | CTTCCCGA | 0.148
112 | AAGAAATT | 0.346
113 | AGTTCCTG | -0.18
114 | ATAATATG | 0.132
115 | ATAGTCGA | 0.0238
116 | CTCGGCCA | 0.204
117 | TAGTCTAA | -0.101
118 | ATGCCGAG | 0.346
119 | ACCCGCGT | -0.0424
120 | CAATCTGC | -0.14
121 | ATCCGGCA | 0.296
122 | AATTTTAT | 0.379
123 | AAATTGCC | 0.168
124 | TAATTATA | 0.322
125 | CATTCGGG | 0.141

Row | Sequence | PBM E-score
126 | CAGGGAAA | 0.0066
127 | TGGCTCAA | -0.0833
128 | AATGCCCG | -0.121
129 | GAATTATA | 0.193
130 | CCGGAACA | 0.435
131 | ACAGCTAA | -0.0181
132 | AGCTAGAT | -0.104
133 | AGCCGTAT | 0.214
134 | ATCGGCCC | 0.113
135 | TCCGGAAA | 0.449
136 | ATGGCCTC | -0.106
137 | TCGAAAAA | 0.169
138 | AATGTTAT | 0.184
139 | CAGATCCG | 0.317
140 | GCGGAACA | 0.237
141 | GCAGGACA | 0.11
142 | AATACTGT | 0.188
143 | ATAAGGTC | -0.0447
144 | CCGAATAC | 0.293
145 | AGGACAAG | -0.102
146 | AGTAATAG | -0.00505
147 | CCTCTTCA | -0.18
148 | AATTTTCG | 0.092
149 | CTTGTCTC | 0.0611
150 | ACGGCACA | 0.0865

Row | Sequence | PBM E-score
151 | CCCCGGAA | 0.151
152 | CGGTTCGC | 0.0153
153 | AAGCCGGT | 0.258
154 | CCGGATCA | 0.328
155 | CTGCGGGA | -0.0974
156 | CCGGTAAC | 0.259
157 | CTTCCAAA | 0.0435
158 | ACTGCCTC | -0.229
159 | AAATGATC | -0.0261
160 | GCGGATTA | 0.0175
161 | CGGTAAAA | 0.305
162 | ATCCGACG | 0.155
163 | ACTCCGAG | 0.233
164 | ACCACGAT | -0.0131
165 | CAATATTA | 0.133
166 | GTGCCGAA | 0.387
167 | TCACGGAA | 0.341
168 | AATCTGTA | 0.116
169 | ACATCCGG | 0.397
170 | CCGGCTCG | 0.339
171 | GCCGGCGC | 0.406
172 | ACTTAACA | -0.00053

— the supplement of paper PMC3334620
